PubChem BioAssay (NCATS)
Results filed as inconclusive are left out. Where a call stands in place of a potency, no number is given. Active and inactive are the calls of the source. Calls follow the shape of the dose curve; as a rule, active = well fitted cell-killing curve with a large enough effect; inconclusive = small, poorly fitted or top-dose-only effect; inactive = no such curve, though single readings can be large or run the other way.

assay: qHTS of pediatric cancer cell lines to identify multiple opportunities for drug repurposing: Primary screen for Saos-2 cells (AID 1347097); conditions: Saos-2 viability, CellTiter-Glo ATP luminescence, 48 h; series mostly up to 46 µM; also: nearly all actives have a fitted effect of over 40% in size
Outline: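 Primary screen of approved and investigational compounds on cells in growth media at 37 degrees C, 5% CO2. MIPE set at 11-point and NPC set at 8-point dilutions; viability scored by ATP-based luminescence at 48 hours.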
Potency is read from the fitted curve at half-maximal effect.

Row | Compound | Potency
1 | Cc1onc(-c2c(Cl)cccc2Cl)c1C(=O)Cl | inactive
2 | CCOC(=O)Oc1ccc(CCNC(=O)[C@H](CCSC)NC(C)=O)cc1OC(=O)OCC | inactive
3 | O=[N+]([O-])c1nccn1CO[C@@H](CO)[C@H](O)CO | inactive
4 | NS(=O)(=O)c1ccc(N2CCCCS2(=O)=O)cc1 | inactive
5 | O=C(O)CCC(=O)OC[C@@H](NC(=O)C(Cl)Cl)[C@H](O)c1ccc([N+](=O)[O-])cc1 | inactive
6 | CC(=O)c1ccc(O)c(C(N)=O)c1 | inactive
7 | O=C1c2ccccc2CCc2ccccc21 | inactive
8 | CCOC(=O)c1ccc(NC(=O)CN2CCCCC2)cc1 | inactive
9 | Cc1c(F)cc2c(=O)c(C(=O)O)cn3c2c1CCC3C (centres undefined) | inactive
10 | CC(C)(C)NCC(O)COc1ccccc1OCC1CCCO1 (centres undefined) | inactive
11 | Cc1ccc(O)cc1 | inactive
12 | CCCCC(CC)CNC(=O)CC(C)OC(=O)CCC(=O)O (centres undefined) | inactive
13 | CCN(CC)CC(=O)OCC(=O)[C@@]1(O)CC[C@H]2[C@@H]3CCC4=CC(=O)CC[C@]4(C)[C@H]3[C@@H](O)C[C@@]21C | inactive
14 | OCCCc1ccccc1 | inactive
15 | O=C(CCCCC(=O)Nc1c(I)cc(I)c(C(=O)O)c1I)Nc1c(I)cc(I)c(C(=O)O)c1I | inactive
16 | Cc1cccc(OCC(O)CNC(C)(C)C)c1C (centres undefined) | inactive
17 | Cc1ccc(C(=O)C(=O)O)cc1C | inactive
18 | CC(=O)Nc1c(I)c(NC(C)=O)c(I)c(C(=O)O)c1I | inactive
19 | CC(C)(Oc1ccc(Cl)cc1)C(=O)OCCCOC(=O)C(C)(C)Oc1ccc(Cl)cc1 | inactive
20 | O=C(CO)[C@@H](O)[C@H](O)[C@@H](O)CO | inactive

Row | Compound | Potency
21 | CCOC(=O)O[C@]1(C(=O)OCCl)CC[C@H]2[C@@H]3CCC4=CC(=O)C=C[C@]4(C)[C@H]3[C@@H](O)C[C@@]21C | inactive
22 | C[C@H]1C[C@H](O)c2ccsc2S1(=O)=O | inactive
23 | CCN(CC)CC(=O)Oc1ccc(NC(C)=O)cc1 | inactive
24 | COC(=O)c1cc(Cl)c(NC(C)=O)cc1OC | inactive
25 | C[N+]1(C)CCC(OC(=O)C(O)(c2ccccc2)C2CCCC2)C1 (centres undefined) | inactive
26 | CCOC(=O)C(O)c1ccccc1 (centres undefined) | inactive
27 | CCN1CCCC1CN (centres undefined) | inactive
28 | Cc1cc2nc3ccc(=[N+](C)C)cc-3sc2cc1N | 2.99 µM (active)
29 | CCOC(=O)OCC/C(SC(=O)OCC)=C(\C)N(C=O)Cc1cnc(C)nc1N | inactive
30 | CCN(CC)CCN | inactive
31 | CC(C)(C)c1nnc(NS(=O)(=O)c2ccccc2)s1 | inactive
32 | CC(C)C(=O)Nc1cccc(C(F)(F)F)c1 | inactive
33 | CC(C)NCCCC1(C(N)=O)c2ccccc2-c2ccccc21 | inactive
34 | Oc1ccccc1-c1nnco1 | inactive
35 | CN=C(N)NC(=O)Nc1c(C)cccc1C | inactive
36 | Cc1cc(=O)oc2cc(O[C@@H]3SC[C@@H](O)[C@H](O)[C@H]3O)ccc12 | inactive
37 | CN1C(=O)c2ccccc2C1=O | inactive
38 | CCN1CCN(C(=O)N[C@@H](C(=O)N[C@@H]2C(=O)N3[C@@H]2SC(C)(C)[C@H]3C(=O)O)c2ccccc2)C(=O)C1=O | inactive
39 | O=C(C1CCCCC1)N1CC(=O)N2CCCc3ccccc3C2C1 (centres undefined) | inactive
